Results reported in PubChem BioAssay.
For some assays here: Potency and affinity values are given separately. Activity calls are given as the source filed them. Unless noted, no rule for the calls is given here.

How the values were obtained:
[1] = antimalarial activity against Dd2 strain (AID 2302;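 active = growth inhibition above 50% at the single 2 µM test dose, taken to imply half-maximal potency below 2 µM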;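 also: 0% = DMSO untreated growth and 100% = chloroquine plus artemisinin killed control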); details: P. falciparum Dd2 in RBCs, LDH growth readout, 72 h; at 2 µM; stronger effect = higher value
[2] = HepG2 cytotoxicity, primary screen, cytotoxicity control for P. falciparum antimalarial project, cell-based, ATP luminescence (AID 2303;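 active = inhibition above 50%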;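 also: 0% = DMSO wells and 100% = digitonin-killed cells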); details: HepG2 viability, 24-48 h, at 10 µM, stronger effect = higher value
[3] = target: L-lactate dehydrogenase (Plasmodium falciparum (isolate CDC / Honduras)) (UniProt Q27743); experiment: PfLDH activity inhibition – cell lysate, 3D7 strain, counter-screen for P. falciparum growth inhibition project (AID 2304);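 also: 0% = vehicle and 100% = reference inhibitor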; details: P. falciparum 3D7 crude extract, LDH APAD/NBT absorbance; at 2 µM; stronger effect = higher value
Chain of L-lactate dehydrogenase (Plasmodium falciparum (isolate CDC / Honduras)) (Q27743 whole entry, looked up): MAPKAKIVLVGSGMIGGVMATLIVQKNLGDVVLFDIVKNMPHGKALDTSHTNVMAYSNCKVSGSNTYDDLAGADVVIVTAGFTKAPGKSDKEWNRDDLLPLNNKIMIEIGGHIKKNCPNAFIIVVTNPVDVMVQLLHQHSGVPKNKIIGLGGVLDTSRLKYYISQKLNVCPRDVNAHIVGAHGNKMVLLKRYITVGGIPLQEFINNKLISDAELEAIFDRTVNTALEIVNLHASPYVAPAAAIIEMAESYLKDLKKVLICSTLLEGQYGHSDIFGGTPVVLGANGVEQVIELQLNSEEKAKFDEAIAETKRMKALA

[4] = inhibition of 3D7 malaria parasite growth – strain 3D7 (AID 2306);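 also: 0% = DMSO wells and 100% = chloroquine plus artemisinin control wells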; details: P. falciparum 3D7 erythrocytic growth, LDH absorbance, 72 h; at 2 µM; stronger effect = higher value
[5] = target: Calcium-dependent protein kinase 1 (Plasmodium falciparum (isolate 3D7)) (UniProt P62344); experiment: PfCDPK1 kinase inhibitors, biochemical, TCAMS library (AID 1159585; cut-off not given, nearly all actives have IC50 up to about 0.98 µM;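 also: inhibitors leave more ATP so luminescence rises with inhibition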); details: recombinant PfCDPK1, Kinase-Glo ATP depletion luminescence
Chain of Calcium-dependent protein kinase 1 (Plasmodium falciparum (isolate 3D7)) (P62344 whole entry, looked up): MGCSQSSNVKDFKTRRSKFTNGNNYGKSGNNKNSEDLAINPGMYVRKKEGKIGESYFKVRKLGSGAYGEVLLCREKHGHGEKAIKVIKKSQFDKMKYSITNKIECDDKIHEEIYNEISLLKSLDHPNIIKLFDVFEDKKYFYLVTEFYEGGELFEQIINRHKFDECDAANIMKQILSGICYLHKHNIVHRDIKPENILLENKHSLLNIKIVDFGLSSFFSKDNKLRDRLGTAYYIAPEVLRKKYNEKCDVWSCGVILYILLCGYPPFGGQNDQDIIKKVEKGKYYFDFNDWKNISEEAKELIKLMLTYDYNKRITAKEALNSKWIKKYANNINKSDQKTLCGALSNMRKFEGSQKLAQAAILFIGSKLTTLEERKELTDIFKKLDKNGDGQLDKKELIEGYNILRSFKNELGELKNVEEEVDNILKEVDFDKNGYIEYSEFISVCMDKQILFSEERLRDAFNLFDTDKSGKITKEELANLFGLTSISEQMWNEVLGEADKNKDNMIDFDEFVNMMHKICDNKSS

[6] = target: Plasmodium falciparum protein kinase 6 (PK6, PF3D7_1337100) (UniProt Q8IDW1); experiment: PfPK6 kinase inhibitors, biochemical, TCAMS library (AID 1159586); details: recombinant PfPK6, Kinase-Glo ATP depletion luminescence
Chain of Plasmodium falciparum protein kinase 6 (PK6, PF3D7_1337100) (Q8IDW1 1-305): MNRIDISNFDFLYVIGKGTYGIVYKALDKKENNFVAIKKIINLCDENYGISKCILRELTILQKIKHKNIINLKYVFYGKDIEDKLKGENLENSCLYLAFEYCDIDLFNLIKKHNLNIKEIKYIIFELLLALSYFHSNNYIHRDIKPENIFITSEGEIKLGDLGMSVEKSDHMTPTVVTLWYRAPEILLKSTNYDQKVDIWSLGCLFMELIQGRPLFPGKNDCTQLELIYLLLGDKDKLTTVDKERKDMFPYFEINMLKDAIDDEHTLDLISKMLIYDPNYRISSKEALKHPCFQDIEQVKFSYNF

[7] = target: Protein kinase 7 (PK7), Plasmodium falciparum 3D7 (PF3D7_0213400) (UniProt Q7YTF7); experiment: inhibition of Plasmodium PK7 catalytic activity – biochemical, TCAMS antimalarial set, Kinase-Glo luminescence (AID 1159587); details: recombinant PfPK7, Kinase-Glo ATP depletion luminescence
Chain of Protein kinase 7 (PK7), Plasmodium falciparum 3D7 (PF3D7_0213400) (Q7YTF7 1-343): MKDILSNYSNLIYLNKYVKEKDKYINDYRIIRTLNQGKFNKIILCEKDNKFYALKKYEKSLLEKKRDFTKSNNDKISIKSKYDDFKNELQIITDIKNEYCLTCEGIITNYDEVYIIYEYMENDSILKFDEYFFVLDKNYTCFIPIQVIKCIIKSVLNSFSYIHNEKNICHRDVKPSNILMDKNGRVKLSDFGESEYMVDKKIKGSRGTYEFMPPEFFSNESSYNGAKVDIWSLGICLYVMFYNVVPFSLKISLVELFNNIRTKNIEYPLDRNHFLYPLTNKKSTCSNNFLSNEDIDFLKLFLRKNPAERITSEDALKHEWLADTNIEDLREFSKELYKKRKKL

[8] = target: Calcium-dependent protein kinase 4 (Plasmodium falciparum (isolate 3D7)) (UniProt Q8IBS5); experiment: PfCDPK4 kinase inhibitors, biochemical, TCAMS library (AID 1159588; cut-off not given, nearly all actives have IC50 up to about 0.91 µM); details: recombinant PfCDPK4, Kinase-Glo ATP depletion luminescence
Chain of Calcium-dependent protein kinase 4 (Plasmodium falciparum (isolate 3D7)) (Q8IBS5 whole entry, looked up): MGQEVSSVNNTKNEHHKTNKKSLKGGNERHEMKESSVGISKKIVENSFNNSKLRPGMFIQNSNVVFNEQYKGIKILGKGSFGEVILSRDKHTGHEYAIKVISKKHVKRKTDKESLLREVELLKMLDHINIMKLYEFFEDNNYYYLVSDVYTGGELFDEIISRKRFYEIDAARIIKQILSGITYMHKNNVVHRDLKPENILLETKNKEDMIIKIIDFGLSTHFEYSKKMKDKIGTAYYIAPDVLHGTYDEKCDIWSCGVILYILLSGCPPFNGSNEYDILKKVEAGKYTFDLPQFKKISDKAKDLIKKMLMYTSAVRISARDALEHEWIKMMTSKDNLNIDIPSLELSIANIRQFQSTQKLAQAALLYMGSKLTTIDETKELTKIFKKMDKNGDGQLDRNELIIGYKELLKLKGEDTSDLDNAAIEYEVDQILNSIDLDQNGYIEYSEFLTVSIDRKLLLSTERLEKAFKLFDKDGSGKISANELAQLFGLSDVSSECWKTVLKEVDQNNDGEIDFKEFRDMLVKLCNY

CC(C)CN1CCN(CCNc2c3ccccc3nc3ccccc23)CC1
inactive: inhibition [2] 26% | inhibition [3] 0% | outcome [5] | outcome [6] | outcome [7] | outcome [8]
active: growth inhibition [1] 79% | growth inhibition [4] 97%

COc1cc(C(=O)NC2CC(C)(C)NC(C)(C)C2)ccc1-c1cc2cc(Cl)c(Cl)cc2[nH]1
inactive: growth inhibition [1] 31% | inhibition [2] 41% | inhibition [3] 6% | outcome [5] | outcome [6] | outcome [7] | outcome [8]
active: growth inhibition [4] 99%

COc1c(C2CCN(CCCCNC(=O)c3ccc(-c4ccc(C#N)cc4)c(O)c3)CC2)ccc2c1CCCC2
inactive: inhibition [2] 35% | inhibition [3] -2% | outcome [5] | outcome [6] | outcome [7] | outcome [8]
active: growth inhibition [1] 78% | growth inhibition [4] 100%

O=C(/C=C/c1ccc(Cl)c(Cl)c1)NCCCCCN1CCCN(C(=O)Nc2cccc(Cl)c2)CC1
inactive: growth inhibition [1] 2% | inhibition [2] 11% | inhibition [3] 0% | outcome [5] | outcome [6] | outcome [7] | outcome [8]
active: growth inhibition [4] 102%

CC(C)(C(=O)Nc1ccc(C2CCC(NCC3CC3)CC2)c(Cl)c1)c1ccc(C(F)(F)F)cc1 (stereo not given)
active: inhibition [2] 64% | growth inhibition [4] 97%
inactive: growth inhibition [1] 18% | inhibition [3] -1% | outcome [5] | outcome [6] | outcome [7] | outcome [8]

COc1ccccc1C1CC(c2ccc(Br)cc2)=NN1C(=O)c1ccccc1 (stereo not given)
inactive: inhibition [2] 12% | inhibition [3] -6% | outcome [5] | outcome [6] | outcome [7] | outcome [8]
active: growth inhibition [1] 59% | growth inhibition [4] 85%

Clc1ccc(-n2cnc3c(Nc4ccc(Oc5ccccc5)cc4)ncnc32)cc1Cl
active: growth inhibition [1] 65% | growth inhibition [4] 99%
inactive: inhibition [2] 4% | inhibition [3] 0% | outcome [5] | outcome [6] | outcome [7] | outcome [8]

O=C(Nc1cccc(F)c1)NC1CCN(c2ccnc3cc(Cl)ccc23)C1 (stereo not given)
active: growth inhibition [1] 64% | growth inhibition [4] 101%
inactive: inhibition [2] 13% | inhibition [3] -1% | outcome [5] | outcome [6] | outcome [7] | outcome [8]

CCC(NC[C@@H](O)[C@H](Cc1ccccc1)NC(=O)c1cc(C2CCCC2)cc(N2CCCC2=O)c1)c1cccc(Cl)c1 (stereo not given in full)
active: growth inhibition [1] 97% | growth inhibition [4] 100%
inactive: inhibition [2] 7% | inhibition [3] -8% | outcome [5] | outcome [6] | outcome [7] | outcome [8]

O=C(Nc1ccccc1F)N(CCCn1ccnc1)Cc1csc(-c2ccc(CNCc3ccccc3)cc2)n1
active: growth inhibition [4] 93%
inactive: growth inhibition [1] 26% | inhibition [2] 24% | inhibition [3] 2% | outcome [5] | outcome [6] | outcome [7] | outcome [8]

CN1CCCCC1CCc1cc(C(=O)Nc2ccc(-c3ccc(O)cc3)cc2)ccc1O (stereo not given)
active: growth inhibition [4] 91%
inactive: growth inhibition [1] 11% | inhibition [2] 6% | inhibition [3] 3% | outcome [5] | outcome [6] | outcome [7] | outcome [8]

NC1CCCN(Cc2ccc(-c3cccc(-c4nc5ccccc5[nH]4)c3)cc2)C1 (stereo not given)
active: growth inhibition [4] 95%
inactive: growth inhibition [1] 26% | inhibition [2] 26% | inhibition [3] 2% | outcome [5] | outcome [6] | outcome [7] | outcome [8]

COc1ccc(-c2ccc3c(-c4cccc(S(C)(=O)=O)c4)cnc(N)c3c2)cc1
active: growth inhibition [4] 89%
inactive: growth inhibition [1] 12% | inhibition [2] 41% | inhibition [3] 2% | outcome [5] | outcome [6] | outcome [7] | outcome [8]

Cc1cccn2c(=O)c3cc(C(=O)NC(C)c4ccccc4)c(=N)n(CCc4ccccc4)c3nc12 (stereo not given)
inactive: inhibition [2] 5% | inhibition [3] -3% | outcome [5] | outcome [6] | outcome [7] | outcome [8]
active: growth inhibition [1] 82% | growth inhibition [4] 101%

COc1cccc(NC(=O)[C@H](C(C)C)n2c(=O)[nH]c3ccccc3c2=O)c1
inactive: inhibition [2] -1% | inhibition [3] -1% | outcome [5] | outcome [6] | outcome [7] | outcome [8]
active: growth inhibition [1] 100% | growth inhibition [4] 101%

CCN(CC)CCn1c(=N)n(CC(=O)c2ccc(-c3ccccc3)cc2)c2ccccc21
inactive: growth inhibition [1] 38% | inhibition [2] 32% | inhibition [3] 0% | outcome [5] | outcome [6] | outcome [7] | outcome [8]
active: growth inhibition [4] 83%

CN1CCN(c2cccc(NC(=O)c3ccc(-c4ccc(C#N)cc4)cc3)c2)CC1
active: growth inhibition [4] 84%
inactive: growth inhibition [1] 7% | inhibition [2] 31% | inhibition [3] 2% | outcome [5] | outcome [6] | outcome [7] | outcome [8]

O=C(/C=C/c1ccc(-c2ccccc2)cc1)NCCCCCN1CCC(c2c[nH]c3ccccc23)CC1
inactive: growth inhibition [1] 23% | inhibition [3] 6% | outcome [5] | outcome [6] | outcome [7] | outcome [8]
active: inhibition [2] 91% | growth inhibition [4] 97%

Cc1ccc2nc(NC#N)[nH]c2c1
inactive: growth inhibition [1] -3% | inhibition [2] 7% | inhibition [3] 2% | outcome [5] | outcome [6] | outcome [7] | outcome [8]
active: growth inhibition [4] 96%

COc1ccc(-c2onc(C(F)(F)F)c2-c2ccc(Br)cc2)c(O)c1
active: growth inhibition [1] 77% | growth inhibition [4] 99%
inactive: inhibition [2] 7% | inhibition [3] 4% | outcome [5] | outcome [6] | outcome [7] | outcome [8]

CC(Cc1ccc(NS(=O)(=O)c2ccc(CC(C)NCCc3cccc(Cl)c3)cc2)cc1)NCCc1cccc(Cl)c1 (stereo not given)
inactive: growth inhibition [1] 38% | inhibition [2] 12% | inhibition [3] 4% | outcome [5] | outcome [6] | outcome [7] | outcome [8]
active: growth inhibition [4] 100%

CCOC(=O)CCc1cc(F)c(F)c(OC[C@H](O)CNC(C)(C)C(O)c2ccc3ccccc3c2)c1 (stereo not given in full)
inactive: inhibition [2] 12% | inhibition [3] -4% | outcome [5] | outcome [6] | outcome [7] | outcome [8]
active: growth inhibition [1] 92% | growth inhibition [4] 99%

Cc1sc2ncnc(Sc3nnc(N)s3)c2c1C
inactive: inhibition [2] 9% | inhibition [3] -1% | outcome [5] | outcome [6] | outcome [7] | outcome [8]
active: growth inhibition [1] 100% | growth inhibition [4] 101%

CCOC(=O)c1ccc(OCCCCCCOc2ccc(Br)cc2)cc1
active: growth inhibition [4] 98%
inactive: growth inhibition [1] -2% | inhibition [2] 12% | inhibition [3] -4% | outcome [5] | outcome [6] | outcome [7] | outcome [8]

CCC1CN2CCc3c([nH]c4ccccc34)C2CC1CC1=NCCc2c1[nH]c1ccc(OC)cc21 (stereo not given)
active: growth inhibition [1] 68% | inhibition [2] 99% | growth inhibition [4] 101%
inactive: inhibition [3] 1% | outcome [5] | outcome [6] | outcome [7] | outcome [8]

CCN(CC)S(=O)(=O)c1ccc(CCOCCCCCNCC(O)c2cc(Cl)c(N)c(Cl)c2)s1 (stereo not given)
inactive: inhibition [2] 35% | inhibition [3] -10% | outcome [5] | outcome [6] | outcome [7] | outcome [8]
active: growth inhibition [1] 80% | growth inhibition [4] 96%

Nc1nccc(-c2ccc3c(-c4cccc(F)c4)cnc(N)c3c2)n1
active: growth inhibition [4] 93%
inactive: growth inhibition [1] 44% | inhibition [2] 41% | inhibition [3] 5% | outcome [5] | outcome [6] | outcome [7] | outcome [8]

COCCN1CCN(Cc2ccc(-c3ccc(-c4nc5c(C)cccc5[nH]4)s3)cc2)CC1
active: growth inhibition [1] 52% | growth inhibition [4] 95%
inactive: inhibition [2] 32% | inhibition [3] -2% | outcome [5] | outcome [6] | outcome [7] | outcome [8]

Cc1cc(N)c2cc(NC(=O)/C=C/c3ccc([N+](=O)[O-])cc3)ccc2n1
inactive: inhibition [3] -2% | outcome [5] | outcome [6] | outcome [7] | outcome [8]
active: growth inhibition [1] 80% | inhibition [2] 76% | growth inhibition [4] 100%

O=C(Nc1ccc(Cl)cc1)Nc1nc2ccc([N+](=O)[O-])cc2[nH]1
inactive: growth inhibition [1] 6% | inhibition [2] -2% | inhibition [3] 3% | outcome [5] | outcome [6] | outcome [7] | outcome [8]
active: growth inhibition [4] 101%

COc1ccc(-c2cccc(NC(=O)c3cccc(C#N)c3)c2)cc1CN(C)CCN(C)C
active: growth inhibition [4] 99%
inactive: growth inhibition [1] 21% | inhibition [2] -5% | inhibition [3] 3% | outcome [5] | outcome [6] | outcome [7] | outcome [8]

CC(C)NCc1cccc(-c2ccc(NS(=O)(=O)c3cccc4cccnc34)cc2)c1
inactive: growth inhibition [1] 10% | inhibition [2] 21% | inhibition [3] 5% | outcome [5] | outcome [6] | outcome [7] | outcome [8]
active: growth inhibition [4] 90%

COc1ccccc1CCNC(=O)c1cc(Br)cc(N2CCN(c3ccncc3)CC2)c1
inactive: growth inhibition [1] 32% | inhibition [2] 38% | inhibition [3] 4% | outcome [5] | outcome [6] | outcome [7] | outcome [8]
active: growth inhibition [4] 84%

O=C1C(c2ccccc2)=C(Nc2ccc([N+](=O)[O-])cc2)c2ccccc21
active: growth inhibition [1] 73% | growth inhibition [4] 95%
inactive: inhibition [2] -2% | inhibition [3] -2% | outcome [5] | outcome [6] | outcome [7] | outcome [8]

COc1ccc(NC(=O)/C=C/c2cc(F)cc(C(F)(F)F)c2)cc1OCCN(C(C)C)C(C)C
active: growth inhibition [4] 97%
inactive: growth inhibition [1] 21% | inhibition [2] 18% | inhibition [3] -3% | outcome [5] | outcome [6] | outcome [7] | outcome [8]

CC(=O)N/N=C/[C@H](CCc1ccccc1)NC(=O)[C@H](CC(C)C)NC(=O)c1cccc(OCCN2CCOCC2)c1
inactive: inhibition [2] 13% | inhibition [3] -6% | outcome [5] | outcome [6] | outcome [7] | outcome [8]
active: growth inhibition [1] 78% | growth inhibition [4] 94%

Cc1cccc2c(CON3C(N)=NC(N)=NC3(C)C)cccc12
active: growth inhibition [1] 94% | inhibition [2] 64% | growth inhibition [4] 94%
inactive: inhibition [3] -1% | outcome [5] | outcome [6] | outcome [7] | outcome [8]

O=[N+]([O-])c1cccc(CNCC2CCN(Cc3ccc4ccccc4c3)CC2)c1
inactive: growth inhibition [1] 42% | inhibition [2] 18% | inhibition [3] 4% | outcome [5] | outcome [6] | outcome [7] | outcome [8]
active: growth inhibition [4] 100%

FC(F)(F)c1ccc(-c2cncc(-c3ccc(C(F)(F)F)cc3)n2)cc1
active: growth inhibition [1] 97% | growth inhibition [4] 98%
inactive: inhibition [2] 9% | inhibition [3] -7% | outcome [5] | outcome [6] | outcome [7] | outcome [8]

CC1(C)N=C(N)N=C(N)N1OCCCOc1cc(Cl)cc(Cl)c1
inactive: inhibition [3] 0% | outcome [5] | outcome [6] | outcome [7] | outcome [8]
active: growth inhibition [1] 97% | inhibition [2] 62% | growth inhibition [4] 95%
